PubChem BioAssay (NCATS)
Results filed as inconclusive are left out. Activity calls are given as the source filed them. Calls come from the whole dose curve; as a rule, active = well fitted curve in the direction sought with a large enough effect; inconclusive = small, poorly fitted or top-dose-only effect, or another doubt; inactive = no such curve, though single readings can be large; an effect the other way counts as inactive or inconclusive.

What was measured:
[1] = qHTS of pediatric cancer cell lines to identify multiple opportunities for drug repurposing: Confirmatory screen for U-2 OS cells (AID 1347122); note: nearly all actives have a fitted effect of over 65% in size; note: potency is the fitted concentration of half-maximal effect
Outline: (§1)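 Cells (500-1,000/well) in growth media were settled 5 h at 37 degrees C, then given compounds for 48 h. Viability was read as CellTiter-Glo luminescence. Primary runs used MIPE at 11 points (0.78 nM-46 µM) and NPC at 8 points (0.59 nM-46 µM); follow-ups used 11 points.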

[2] = qHTS of pediatric cancer cell lines to identify multiple opportunities for drug repurposing: Confirmatory screen for Rh41 cells (AID 1347123);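 note: 48 h compound exposure; nearly all actives have a fitted effect of over 60% in size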; note: potency is the fitted concentration of half-maximal effect
Outline: as §1

[3] = qHTS of pediatric cancer cell lines to identify multiple opportunities for drug repurposing: Confirmatory screen for RD cells (AID 1347124);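 note: cells exposed to compound for 48 h before viability readout; nearly all actives have a fitted effect of over 65% in size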; note: potency is the fitted concentration of half-maximal effect
Outline: as §1

[4] = qHTS of pediatric cancer cell lines to identify multiple opportunities for drug repurposing: Confirmatory screen for Rh18 cells (AID 1347125); note: nearly all actives have a fitted effect of over 55% in size; note: potency is the fitted concentration of half-maximal effect
Outline: as §1

[5] = qHTS of pediatric cancer cell lines to identify multiple opportunities for drug repurposing: Confirmatory screen for Rh30 cells (AID 1347126); note: nearly all actives have a fitted effect of over 55% in size; note: potency is the fitted concentration of half-maximal effect
Outline: as §1

[6] = qHTS of pediatric cancer cell lines to identify multiple opportunities for drug repurposing: Confirmatory screen for Saos-2 cells (AID 1347127); note: nearly all actives have a fitted effect of over 60% in size; note: potency is the fitted concentration of half-maximal effect
Outline: as §1

[7] = qHTS of pediatric cancer cell lines to identify multiple opportunities for drug repurposing: Confirmatory screen for OHS-50 cells (AID 1347128);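 note: compound exposure lasted 48 h at 37 degrees C; nearly all actives have a fitted effect of over 55% in size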; note: potency is the fitted concentration of half-maximal effect
Outline: as §1

Furin (Homo sapiens) = Furin (Homo sapiens) (UniProt P09958); assay: Furin counterscreen qHTS for Zika virus inhibitors (AID 1347149);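 note: purified recombinant full-length human furin enzyme at 5 nM; fluorescence gain from furin cutting a BOC-RVRR-AMC peptide substrate over 15 min; top concentration of the series differs between compounds; nearly all actives have a fitted effect of over 70% in size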
Sequence of Furin (Homo sapiens) (P09958 whole entry, looked up): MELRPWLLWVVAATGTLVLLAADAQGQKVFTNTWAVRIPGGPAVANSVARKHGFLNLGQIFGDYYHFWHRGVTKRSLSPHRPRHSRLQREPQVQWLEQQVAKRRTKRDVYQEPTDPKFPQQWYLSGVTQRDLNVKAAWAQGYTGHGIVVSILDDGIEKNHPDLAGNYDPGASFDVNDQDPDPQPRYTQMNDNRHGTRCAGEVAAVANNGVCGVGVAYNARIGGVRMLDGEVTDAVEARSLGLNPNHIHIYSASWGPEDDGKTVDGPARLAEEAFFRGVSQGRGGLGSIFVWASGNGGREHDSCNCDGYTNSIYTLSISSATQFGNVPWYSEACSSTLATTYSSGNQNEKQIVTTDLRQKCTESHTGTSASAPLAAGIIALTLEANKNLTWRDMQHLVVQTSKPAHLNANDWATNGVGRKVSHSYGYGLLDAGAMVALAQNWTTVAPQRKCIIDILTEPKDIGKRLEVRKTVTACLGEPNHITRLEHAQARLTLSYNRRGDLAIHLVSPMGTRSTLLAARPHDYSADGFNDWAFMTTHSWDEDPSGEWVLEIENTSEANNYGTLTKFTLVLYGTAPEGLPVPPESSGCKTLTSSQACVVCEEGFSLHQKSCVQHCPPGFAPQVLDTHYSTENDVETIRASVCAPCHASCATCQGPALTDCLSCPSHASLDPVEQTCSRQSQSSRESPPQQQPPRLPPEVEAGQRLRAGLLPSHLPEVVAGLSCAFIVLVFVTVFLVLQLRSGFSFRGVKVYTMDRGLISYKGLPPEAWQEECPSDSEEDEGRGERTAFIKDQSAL
Outline: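 Counterscreen measures cleavage of 2 microM BOC-RVRR-AMC, below its ~15 microM Km, by 5 nM full-length human furin at pH 7.0 after a 15-min compound preincubation. Inhibition derives from the 15-min fluorescence increase at 37C.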

[8] = molecular target: N-terminal Xaa-Pro-Lys N-methyltransferase 1 (Homo sapiens) (UniProt Q9BV86); assay: qHTS Assay for Inhibitors of N-terminal methyltransferase 1 (NTMT1): LOPAC validation of the NTMT1 SAHH-coupled ThioGlo3 Assay (AID 1347143);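 note: SAH from peptide methylation measured as thiol fluorescence via SAHH coupling and ThioGlo3; nearly all actives have a fitted effect of over 70% in size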
Sequence of N-terminal Xaa-Pro-Lys N-methyltransferase 1 (Homo sapiens) (Q9BV86 whole entry, looked up): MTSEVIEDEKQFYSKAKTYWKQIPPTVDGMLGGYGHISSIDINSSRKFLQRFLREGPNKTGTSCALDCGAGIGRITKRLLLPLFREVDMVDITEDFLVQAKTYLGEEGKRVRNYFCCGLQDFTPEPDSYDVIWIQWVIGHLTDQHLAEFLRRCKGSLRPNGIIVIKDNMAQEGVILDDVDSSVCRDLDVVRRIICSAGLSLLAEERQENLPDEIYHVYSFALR
Outline: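 In this qHTS pilot against the LOPAC set, 125nM NTMT1 met compounds tested at multiple concentrations, and fluorescence was normalized to background.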

[9] = tested on: Zika virus NS2B-NS3 protease (unlinked); assay: Optimization of GU AMC qHTS for Zika virus inhibitors: Unlinked NS2B-NS3 protease assay (AID 1347151); note: series mostly up to about 52 µM; nearly all actives have a fitted effect of over 80% in size
Outline: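 Noncovalent NS2B hydrophilic domain–NS3 protease complex (25 nM final) in 10 mM Tris-HCl pH 8.0, 0.01% Tween 20; AMC substrate, room temperature 15 min (~20% conversion); fluorescence change normalized, 4-parameter Hill fit.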

Measured: Potency

CCCCCCCCC(=O)NCc1ccc(O)c(OC)c1
inactive: [1] | [2] | [3] | [4] | [5] | [6] | [7]

Cc1ccc([N+](=O)[O-])[c]2c1[O][Hg]2
active: [1] 9.27 µM | [2] 0.233 µM | [3] 0.827 µM | [4] 5.22 µM | [6] 1.04 µM | [7] 2.61 µM

COc1ccc2c(C(=O)c3ccc(Cl)cc3)c(C)n(CC(=O)O)c2c1
inactive: [1] | [2] | [3] | [4] | [6] | [7]

CCc1ccc(C2CCNCC2)cc1
inactive: [1] | [2] | [4] | [5] | [6] | [7]

Oc1ccc([C@H]2CNCc3c2ccc(O)c3O)cc1O
inactive: Furin (Homo sapiens)

COc1ccc(C(=O)N2CCCC2=O)cc1
inactive: [1] | [2] | [6] | [8] | [9]

CCCCCCCCCCCC[N+](C)(C)CCOc1ccccc1
active: [1] 13.1 µM | [2] 7.37 µM | [3] 18.5 µM | [4] 20.8 µM | [5] 16.5 µM | [6] 14.7 µM | [7] 20.8 µM

CN1[C@@H]2CC[C@H]1CC(OC(=O)c1cc(Cl)cc(Cl)c1)C2 (stereo partly specified)
inactive: [1] | [4] | [5] | [6] | [7]

NC(=O)CN1CCCC1=O
inactive: [8] | [9]

CN(C)C(=S)SSC(=S)N(C)C
active: [1] 3.69 µM | [2] 0.233 µM | [3] 16.5 µM | [4] 0.585 µM | [6] 10.4 µM

CC1Sc2c(C(=O)O)c(=O)c3cc(F)c(N4CCNCC4)cc3n21 (stereo unspecified)
inactive: [1] | [2] | [4] | [7]

C[C@@H]1C[C@@H]([C@H](O)CC2CC(=O)NC(=O)C2)C(=O)[C@@H](C)C1
active: [1] 3.29 µM | [3] 2.61 µM | [5] 0.737 µM | [7] 0.928 µM

O=C(O)c1nn(Cc2ccc(Cl)cc2Cl)c2ccccc12
inactive: [8]

ClC1=C(Cl)C2(Cl)C(CBr)CC1(Cl)C2(Cl)Cl (stereo unspecified)
inactive: [2] | [3] | [4] | [5] | [6] | [7]

CC[n+]1c(-c2ccccc2)c2cc(N)ccc2c2ccc(N)cc21
active: [2] 1.65 µM | [3] 14.7 µM | [4] 4.14 µM | [5] 2.61 µM | [6] 16.5 µM | [7] 1.17 µM

C[C@@H]1O[C@@H](O[C@@H]2C=C3CC[C@@H]4[C@H](CC[C@]5(C)[C@@H](c6ccc(=O)oc6)CC[C@]45O)[C@@]3(C)CC2)[C@H](O)[C@H](O)[C@H]1O
active: [3] 0.0033 µM | [4] 6.57 µM | [6] 0.185 µM

O=C(O)Cc1ccccc1
inactive: [1] | [2]

CC(C)=CCN1CC[C@@]2(C)c3cc(O)ccc3C[C@@H]1[C@@H]2C
inactive: Furin (Homo sapiens) | [9]

COC(=O)C1=CCCN(C)C1
inactive: [1] | [2] | [3] | [4] | [5] | [7] | [8] | [9]
